# Laboratory results published in the supplement of paper PMC8728848.
# This is one part of a sample in which the strongest signals are shown more often than they occur.
# B1: CVN-E41G (protein)
# chain: MHHHHHHENLYFQSGNFSQACYNSAIQGSVLTSTCIRTNGGYNTSSIDLNSVIGNVDGSLKWQGSNFIETCRNTQLAGSSELAAECKTRAQQFVSTKINLDDHIAAIDGTLKYE
# Columns and labels:
# Assay in all cases: glycan array binding signal (z-score within array); higher = stronger binding
# Conditions in all cases: glycan notation: IUPAC condensed, linker removed; mutation: E41G
# Gal4S6S(b1-4)GlcNAc = target: Gal4S6S(b1-4)GlcNAc
# Summary of the method: (§1)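 Negative Z-scores can be read as non-binding. The Z-score is calculated within each array and then averaged across arrays of one protein sequence at different concentrations or buffers and across linkers. Arrays, 3228 in all, were curated from the Consortium for Functional Glycomics database and kept only where the protein sequence was available.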
# Gal6S(b1-4)Glc = target: Gal6S(b1-4)Glc
# Summary of the method: as §1
# [1] = target: GalNAc(b1-3)Gal(a1-4)Gal(b1-4)GlcNAc
# Summary of the method: as §1
# [2] = target: GlcNAc(b1-2)[GlcNAc(b1-4)]Man(a1-3)[GlcNAc(b1-4)][GlcNAc(b1-2)Man(a1-6)]Man(b1-4)GlcNAc(b1-4)GlcNAc
# Summary of the method: as §1
# [3] = target: GlcNAc(b1-2)[GlcNAc(b1-6)]Man(a1-6)[GlcNAc(b1-2)Man(a1-3)]Man(b1-4)GlcNAc(b1-4)GlcNAc
# Summary of the method: as §1
# [4] = target: GlcNAc(b1-3)Gal(b1-4)GlcNAc(b1-2)Man(a1-3)[GlcNAc(b1-3)Gal(b1-4)GlcNAc(b1-2)Man(a1-6)]Man(b1-4)GlcNAc(b1-4)GlcNAc
# Summary of the method: as §1
# [5] = target: GlcNAc(b1-3)Gal(b1-4)GlcNAc(b1-3)Gal(b1-4)GlcNAc(b1-3)Gal(b1-4)GlcNAc(b1-3)Gal(b1-4)GlcNAc(b1-2)[GlcNAc(b1-3)Gal(b1-4)GlcNAc(b1-3)Gal(b1-4)GlcNAc(b1-3)Gal(b1-4)GlcNAc(b1-3)Gal(b1-4)GlcNAc(b1-6)]Man(a1-6)[GlcNAc(b1-3)Gal(b1-4)GlcNAc(b1-3)Gal(b1-4)GlcNAc(b1-3)Gal(b1-4)GlcNAc(b1-3)Gal(b1-4)GlcNAc(b1-2)Man(a1-3)]Man(b1-4)GlcNAc(b1-4)[Fuc(a1-6)]GlcNAc
# Summary of the method: as §1
# [6] = target: GlcNAc(b1-6)Gal(b1-4)GlcNAc
# Summary of the method: as §1
# Kdn(a2-3)Gal(b1-4)GlcNAc = target: Kdn(a2-3)Gal(b1-4)GlcNAc
# Summary of the method: as §1
# [7] = target: Man(a1-2)Man(a1-2)Man(a1-3)Man
# Summary of the method: as §1
# [8] = target: Man(a1-2)Man(a1-2)Man(a1-6)[Man(a1-3)]Man
# Summary of the method: as §1
# Man(a1-2)Man(a1-3)Man = target: Man(a1-2)Man(a1-3)Man
# Summary of the method: as §1
# [9] = target: Man(a1-2)Man(a1-3)[Man(a1-2)Man(a1-6)]Man
# Summary of the method: as §1
# [10] = target: Man(a1-2)Man(a1-3)[Man(a1-2)Man(a1-6)]Man(a1-6)[Man(a1-2)Man(a1-2)Man(a1-3)]Man
# Summary of the method: as §1
# [11] = target: Man(a1-2)Man(a1-3)[Man(a1-6)]Man(a1-6)[Man(a1-2)Man(a1-3)]Man(b1-4)GlcNAc(b1-4)GlcNAc
# Summary of the method: as §1
# [12] = target: Man(a1-2)Man(a1-6)[Man(a1-3)]Man(a1-6)[Man(a1-2)Man(a1-2)Man(a1-3)]Man
# Summary of the method: as §1
# [13] = target: Man(a1-2)Man(a1-6)[Man(a1-3)]Man(a1-6)[Man(a1-2)Man(a1-2)Man(a1-3)]Man(b1-4)GlcNAc(b1-4)GlcNAc
# Summary of the method: as §1
# [14] = target: Man(a1-3)[Man(a1-6)]Man(a1-6)[Man(a1-2)Man(a1-3)]Man(b1-4)GlcNAc(b1-4)GlcNAc
# Summary of the method: as §1
# [15] = target: Neu5Ac(a2-3)Gal(b1-3)GalNAc(b1-4)Gal(b1-4)Glc
# Summary of the method: as §1
# [16] = target: Neu5Ac(a2-3)Gal(b1-3)GlcNAc6S
# Summary of the method: as §1
# [17] = target: Neu5Ac(a2-3)Gal(b1-4)GlcNAc(b1-3)Gal(b1-4)GlcNAc(b1-3)[Neu5Ac(a2-3)Gal(b1-4)GlcNAc(b1-3)Gal(b1-4)GlcNAc(b1-6)]GalNAc
# Summary of the method: as §1
# Neu5Ac(a2-6)Gal = target: Neu5Ac(a2-6)Gal
# Summary of the method: as §1
# [18] = target: Neu5Ac(a2-6)Gal(b1-4)GlcNAc(b1-2)[Neu5Ac(a2-6)Gal(b1-4)GlcNAc(b1-6)]Man(a1-6)[Neu5Ac(a2-6)Gal(b1-4)GlcNAc(b1-2)Man(a1-3)][GlcNAc(b1-4)]Man(b1-4)GlcNAc(b1-4)GlcNAc
# Summary of the method: as §1
# [19] = target: Neu5Ac(a2-6)Gal(b1-4)GlcNAc(b1-3)Gal(b1-4)GlcNAc(b1-3)Gal(b1-4)GlcNAc(b1-2)Man(a1-3)[Neu5Ac(a2-6)Gal(b1-4)GlcNAc(b1-3)Gal(b1-4)GlcNAc(b1-3)Gal(b1-4)GlcNAc(b1-2)Man(a1-6)]GalNAc
# Summary of the method: as §1
# [20] = target: Neu5Ac(a2-6)Gal(b1-4)GlcNAc(b1-6)[Gal(b1-3)GlcNAc(b1-3)]Gal(b1-4)Glc
# Summary of the method: as §1
# [21] = target: Neu5Ac(a2-8)Neu5Ac(a2-8)Neu5Ac(a2-3)Gal(b1-4)Glc
# Summary of the method: as §1
# [22] = target: Neu5Gc(b2-6)Gal(b1-4)GlcNAc
# Summary of the method: as §1
binder,measurement,setting,value
B1,glycan array binding signal (z-score),Gal4S6S(b1-4)GlcNAc,-0.19
same,glycan array binding signal (z-score),Gal6S(b1-4)Glc,-0.138
same,glycan array binding signal (z-score),[1],-0.154
same,glycan array binding signal (z-score),[2],-0.148
same,glycan array binding signal (z-score),[3],-0.145
same,glycan array binding signal (z-score),[4],-0.152
same,glycan array binding signal (z-score),[5],-0.123
same,glycan array binding signal (z-score),[6],-0.121
same,glycan array binding signal (z-score),Kdn(a2-3)Gal(b1-4)GlcNAc,-0.154
same,glycan array binding signal (z-score),[7],7.32
same,glycan array binding signal (z-score),[8],9.78
same,glycan array binding signal (z-score),Man(a1-2)Man(a1-3)Man,5.5
same,glycan array binding signal (z-score),[9],8.72
same,glycan array binding signal (z-score),[10],11
same,glycan array binding signal (z-score),[11],6.59
same,glycan array binding signal (z-score),[12],8.16
same,glycan array binding signal (z-score),[13],8.78
same,glycan array binding signal (z-score),[14],4
same,glycan array binding signal (z-score),[15],-0.111
same,glycan array binding signal (z-score),[16],-0.165
same,glycan array binding signal (z-score),[17],-0.126
same,glycan array binding signal (z-score),Neu5Ac(a2-6)Gal,-0.168
same,glycan array binding signal (z-score),[18],-0.139
same,glycan array binding signal (z-score),[19],-0.112
same,glycan array binding signal (z-score),[20],-0.167
same,glycan array binding signal (z-score),[21],-0.173
same,glycan array binding signal (z-score),[22],-0.155
